KCNQ2 inh – rat KCNQ2 potassium channel inhibitors, primary screen, cell-based, CHO-K1, FluxOR thallium flux, B-score | 20 min; hits give low values | 1.1% of 310,000 active | AID 2156, 2009 | B-score at 10 µM | Potassium voltage-gated channel subfamily KQT member 2 (Rattus norvegicus), O88943;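 active = fluorescence ratio B-score at most minus 3 library SDs, with starting brightness B-score within 2 library SDs, cut at about -5.5 in these data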
KCNQ2 enhance – potentiators of rat KCNQ2 potassium channel; CHO-K1 KCNQ2, FluxOR thallium flux fluorescence; hits give high values; Potassium voltage-gated channel subfamily KQT member 2 (Rattus norvegicus), O88943; B-score at 10 µM; 0.54% of 310,000 active;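 active = fluorescence ratio B-score at least 3 SD of library B-scores, with initial fluorescence B-score within 3 of them, cut at about 5.3 in these data; same plate scores as AID 2156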;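 also: B-score of peak minus minimum over baseline fluorescence ratio after K+ and Tl+ stimulus; positive B-score means potentiation of KCNQ2 with more thallium influx and brighter signal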
Of the large screens only hits and unclear results are named; the others gave an inactive call. Sampled rows, rich in hits. Any-hit rate of the full collection: about 1.6%.

Cc1cc(Cl)ccc1OCC(=O)NCCC(=O)O	none
Cc1ccc(C(=O)NC2CC(C)(C)NC(C)(C)C2)cc1S(=O)(=O)N1CCCCC1	none (no result: KCNQ2 enhance)
O=C(CSc1nnc(-c2ccc3c(c2)OCO3)o1)Nc1ncc(C(F)(F)F)cc1Cl	none
COC(=O)/C=C/c1c(C)nc(NCc2ccccc2)nc1Cl	none
COC(=O)C1=C(C)N(CCc2ccccc2)C(=O)/C1=C\c1ccco1	KCNQ2 inh -5.87
Cc1ccc(S(=O)(=O)NC2=NCN(CC(=O)O)CN2)cc1	none
O=C(N1CCOCC1)C1(c2ccc(Cl)cc2)CCCC1	none (no result: KCNQ2 enhance)
O=C(NCCC1CCCCN1S(=O)(=O)c1ccc(Cl)cc1)C(=O)NCCN1CCOCC1 (centres undefined)	none (no result: KCNQ2 enhance)
NS(=O)(=O)c1ccc(CCNC(=O)CNS(=O)(=O)c2cccc(Br)c2)cc1	none (no result: KCNQ2 enhance)
O=C(O)C1CCCCC1C(=O)Nc1ccc(S(=O)(=O)N2CCCCC2)cc1 (centres undefined)	none
COc1ccccc1N1CCN(CCCCOc2ccc(C)cc2C)CC1	none (no result: KCNQ2 enhance)
c1ccc(C(c2ccccc2)c2noc(CN3CCC(c4ccncc4)CC3)n2)cc1	none (no result: KCNQ2 enhance)
CC(C)=N/N=C1/NC(=O)C(CC(=O)Nc2cc(Cl)ccc2C)S1 (centres undefined)	KCNQ2 enhance 5.8
O=C(CNC(=O)c1ccccc1)OCC(=O)N1N=C(c2ccc(Cl)cc2)CC1c1ccco1 (centres undefined)	none (no result: KCNQ2 enhance)
COc1ccnc(N=CNOCc2cccc(C(F)(F)F)c2)c1C#N	none (no result: KCNQ2 enhance)
COc1ccc(/C=C/C(=O)C2(O)CCCCC2)cc1OC	none (no result: KCNQ2 enhance)
O=[N+]([O-])c1ccc(Nc2ccccc2F)nc1	KCNQ2 enhance 5.3
NC(Cc1c[nH]c2ccccc12)C(=O)Nc1ccccc1 (centres undefined)	none (no result: KCNQ2 enhance)
COc1ccc(/C=C(/NC(=O)/C=C/c2ccccc2)C(=O)NCCCCCC(=O)O)cc1	none
Cc1cc(C)c(S(=O)(=O)N(C)CC(N)=O)c(C)c1	KCNQ2 inh -5.6
NC(=S)N=Nc1c(O)n(CCCl)c2ccc(Br)cc12	none (no result: KCNQ2 enhance)
Cn1c(SCc2ccccc2)nnc1-c1ccc(O)cc1	none (no result: KCNQ2 enhance)
COc1cc(CN2CCN(C(c3ccccc3)c3ccccc3)CC2)cc(OC)c1OC	none (no result: KCNQ2 enhance)
O=c1c2c(-c3cccs3)csc2ncn1/N=C/c1ccccn1	none (no result: KCNQ2 enhance)
O=C(O)C1=C[C@@H](C2CCCCC2)C[C@@H](OCc2ccc(CO)cc2)O1	none
COc1cccc(NC(=O)CSc2nc3c(sc4ccccc43)c(=O)n2CCCN2CCCC2)c1	KCNQ2 inh -6.7
CN1/C(=C\C(=O)COC(=O)c2ccc(O)c(O)c2)C(C)(C)c2ccccc21	KCNQ2 inh -6.51
O=[N+]([O-])c1c(Nc2ccccn2)cc(Cl)c2nonc12	KCNQ2 inh -11.2
Cc1c(C(=O)N(C)Cc2ccc(OC(F)F)cc2)oc2ccccc12	none (no result: KCNQ2 enhance)
Cc1ccc(C(=O)OC(C)CN2CCN(C)CC2)cc1 (centres undefined)	none (no result: KCNQ2 enhance)
CCc1ccc(NC(=S)NCc2ccccc2)cc1	none
CC(CC(=O)Nc1ccc2c(c1)OCCO2)c1ccccc1 (centres undefined)	none
CCOc1ccc(/C=C2\C(=O)c3ccccc3OC2c2ccccc2)cc1 (centres undefined)	KCNQ2 inh -6.2
CCCCSCCCNC(=O)Nc1ccc(C)c(C)c1	KCNQ2 enhance 8.7
C=CCn1c(CSCc2ccc(Cl)cc2)nnc1SCC(=O)NCc1ccccc1	KCNQ2 inh -6.55
Cc1ccc(C(OCCN(C)C)c2cccc(C(F)(F)F)c2)cc1 (centres undefined)	none (no result: KCNQ2 enhance)
CCOC(=O)c1c(-c2ccccc2)oc2ccc(OCC)cc12	none (no result: KCNQ2 enhance)
O=S(=O)(c1ccc(Br)s1)N1CCN(c2ccc(F)cc2)CC1	none (no result: KCNQ2 enhance)
Cn1c(=O)c(=O)n(C)c2cc(S(=O)(=O)CCC(=O)Nc3ccc(C(F)(F)F)cc3)ccc21	none
CN(C)c1ccc(NC(=O)CSc2nc(C3CC3)nc3ccccc23)cc1	none (no result: KCNQ2 enhance)
COc1ccc(N2CCN(c3oc(Cc4cccc5ccccc45)nc3C#N)CC2)cc1	KCNQ2 inh -7
N#CC(C(=O)NCCc1ccccc1)c1nc2ccccc2nc1N1CCCCC1 (centres undefined)	none (no result: KCNQ2 enhance)
CC(C)C1Oc2ccccc2N(CC(=O)NC2CCCCC2)C1=O (centres undefined)	none
COc1ccccc1N1CCN(C(=O)C(C)N(c2ccccc2)S(C)(=O)=O)CC1 (centres undefined)	KCNQ2 inh -5.7
O=C(CNC(=O)c1cccs1)N/N=C/c1c(F)cccc1Cl	none (no result: KCNQ2 enhance)
COc1ccc(/C=C2\C(=O)NCC(=O)N2Cc2ccccc2)cc1	none (no result: KCNQ2 enhance)
CC(C)CO/C(=N/S(=O)(=O)c1ccccc1)c1ccccc1	none
CC(NC(=O)[C@H](Cc1c[nH]c2ccccc12)NC(=O)[C@@H]1Cc2ccccc2CN1)c1ccccc1 (some centres undefined)	KCNQ2 inh -5.89
COc1ccc(CNC(=O)CSc2ncn[nH]2)cc1OC	none (no result: KCNQ2 enhance)
COc1cccc(NC(=O)N2CCCC2C(=O)NC23CC4CC(CC(C4)C2)C3)c1 (centres undefined)	none (no result: KCNQ2 enhance)
CC(CCc1ccccc1)NC(=O)CN1CCc2ccccc2C1 (centres undefined)	KCNQ2 inh -5.79
CCOc1ccc(C(=O)NCC(c2ccco2)N2CCc3ccccc3C2)cc1 (centres undefined)	KCNQ2 inh -6.4
COc1ccc(-c2cnc3n2CCCCC3)cc1	none (no result: KCNQ2 enhance)
CCOC(=O)C1=C(C)NC(C)=C(C(=O)OC)C1c1cccc([N+](=O)[O-])c1 (centres undefined)	none (no result: KCNQ2 enhance)
COc1ccccc1N1CCN(/N=C/c2cccc(OC)c2O)CC1	none (no result: KCNQ2 enhance)
CC1CCc2sc(C(=O)NC(C)C3CCCO3)cc2C1 (centres undefined)	KCNQ2 inh -6.08
O=C(O)C(Cc1c[nH]c2ccccc12)NS(=O)(=O)c1ccc(Cl)cc1 (centres undefined)	KCNQ2 inh -7.3
CC(C)(C)OC(=O)N1CCC2(CC1)C(C#N)=C(N)OC1=C2C(=O)CCC1	none (no result: KCNQ2 enhance)
Cc1ccc(-c2cc(C(=O)N3CCN(c4ccc(F)cc4)CC3)c3ccccc3n2)o1	KCNQ2 inh -6
COc1ccc(NC(=O)C(c2ccccc2)N2CCN(c3ccccn3)CC2)cc1Cl (centres undefined)	KCNQ2 inh -6.3
O=C(Nc1cc(Cl)ccc1C(=O)O)c1ccc(CN2C(=O)c3ccccc3C2=O)cc1	none
CCCN(CCC)CCCNC(=O)c1cc2c(=O)[nH]c3ccccc3c2s1	none
Cc1nc(NC(=O)CSc2nnc(-c3ccc4c(c3)OCO4)o2)c(Cl)cc1Cl	KCNQ2 enhance 18
COc1ccc(S(=O)(=O)NCc2ccco2)cc1NC(=O)c1ccccc1	none
O=C(O)CC1(CC(=O)Nc2cccc(C(=O)O)c2)CCCC1	none (no result: KCNQ2 enhance)
O=C(CSc1nc(C2CC2)nc2ccccc12)N1c2ccccc2Sc2ccccc21	KCNQ2 inh -6.1
COc1ccc(Cl)cc1C(=O)N1CCN(Cc2ccc3c(c2)OCO3)CC1	none
O=C(Nc1nc(-c2ccc(-c3ccccc3)cc2)cs1)c1cc([N+](=O)[O-])ccc1N1CCOCC1	none
C[n+]1cc(C(=O)N2CCCCC2)ccc1/C=C/c1c[nH]c2ccccc12	none (no result: KCNQ2 enhance)
O=C(CSc1nnc(COc2cccc3ccccc23)o1)N1c2ccccc2CCc2ccccc21	KCNQ2 inh -8.4
S=C1N(c2ccccc2)C(c2ccc(Cl)cc2)N2CCCN12 (centres undefined)	none (no result: KCNQ2 enhance)
CCOC(=O)c1sc(Nc2nc3c(OC)cccc3s2)nc1C	none

Compound activity from PubChem BioAssay.
